From paper PMC7862700, “An all-to-all approach to the identification of sequence-specific readers for epigenetic DNA modifications on cytosine”

How the values were obtained:
Assay in all cases: DAPPL (digital affinity profiling via proximity ligation, sequencing); 10 mM Tris-HCl pH 7.5, 50 mM NaCl, 1 mM DTT, 4% glycerol, room temperature, 30 min; GST-TFs on glutathione beads, 16-mer random dsDNA library, 0.1% formaldehyde crosslink after washing; high values mean tight binding
Details in all cases: protein: recombinant; tags: N-terminal GST; dsDNA, one strand shown
[1] = biological target: T1, FLI1 (Homo sapiens, UniProt Q01543 1-452)
T1 sequence: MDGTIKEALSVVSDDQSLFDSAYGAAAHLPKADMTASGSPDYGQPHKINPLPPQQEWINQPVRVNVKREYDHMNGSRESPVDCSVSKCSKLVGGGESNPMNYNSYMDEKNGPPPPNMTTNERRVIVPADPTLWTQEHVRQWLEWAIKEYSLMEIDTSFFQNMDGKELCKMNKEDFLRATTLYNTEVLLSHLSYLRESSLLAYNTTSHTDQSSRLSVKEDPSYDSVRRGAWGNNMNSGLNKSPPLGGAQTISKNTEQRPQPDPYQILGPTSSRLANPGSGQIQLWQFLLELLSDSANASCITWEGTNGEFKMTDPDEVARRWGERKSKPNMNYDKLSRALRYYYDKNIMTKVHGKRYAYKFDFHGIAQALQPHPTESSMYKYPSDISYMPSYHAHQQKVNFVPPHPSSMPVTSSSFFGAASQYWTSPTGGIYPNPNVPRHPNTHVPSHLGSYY
Procedure, shortened: (§1)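 Pools of DNA-barcoded human transcription factors, expressed in yeast as GST fusions on glutathione beads and combined with a tag-only sample, were incubated with 200 nmole of a 16-mer random double-stranded DNA library. Incubation took 30 min at room temperature in Tris/NaCl/DTT/glycerol buffer and was followed by washing, 0.1% formaldehyde crosslinking, proximity ligation (BsaI/T4 ligase, 1 h, 37 °C), PCR amplification and sequencing on an Illumina NextSeq500. Binding signal is the ratio of a hexamer's read frequency for a factor to its frequency for the tag-only sample.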

[2] = biological target: T2, ELK1 (Homo sapiens, UniProt P19419 1-428)
T2 sequence: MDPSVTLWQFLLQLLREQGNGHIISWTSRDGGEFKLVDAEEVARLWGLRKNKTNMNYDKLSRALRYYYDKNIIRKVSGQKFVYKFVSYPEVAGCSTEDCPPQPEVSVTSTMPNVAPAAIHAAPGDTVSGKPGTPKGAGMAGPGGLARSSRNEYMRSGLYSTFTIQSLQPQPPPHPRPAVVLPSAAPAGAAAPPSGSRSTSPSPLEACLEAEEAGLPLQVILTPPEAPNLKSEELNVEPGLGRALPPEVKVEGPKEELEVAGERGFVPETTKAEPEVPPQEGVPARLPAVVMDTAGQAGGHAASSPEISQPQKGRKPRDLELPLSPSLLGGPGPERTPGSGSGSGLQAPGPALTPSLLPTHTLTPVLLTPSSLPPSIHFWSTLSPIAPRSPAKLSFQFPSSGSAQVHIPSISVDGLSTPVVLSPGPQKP
Procedure, shortened: as §1

[3] = biological target: T3, GABPA (Homo sapiens, UniProt Q06546 1-454)
T3 sequence: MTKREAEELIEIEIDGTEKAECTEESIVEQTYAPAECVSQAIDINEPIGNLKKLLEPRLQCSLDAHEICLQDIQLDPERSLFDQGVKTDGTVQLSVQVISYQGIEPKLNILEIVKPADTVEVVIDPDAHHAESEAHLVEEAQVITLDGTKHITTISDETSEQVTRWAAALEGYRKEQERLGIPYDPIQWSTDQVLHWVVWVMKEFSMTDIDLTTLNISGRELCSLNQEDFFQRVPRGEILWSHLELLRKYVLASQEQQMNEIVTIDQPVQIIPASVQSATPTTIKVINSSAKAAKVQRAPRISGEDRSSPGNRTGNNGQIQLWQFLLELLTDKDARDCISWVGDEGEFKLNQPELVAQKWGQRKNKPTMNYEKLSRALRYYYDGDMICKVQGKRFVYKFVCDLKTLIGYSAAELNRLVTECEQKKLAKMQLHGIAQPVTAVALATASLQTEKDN
Procedure, shortened: as §1

[4] = biological target: T4, ERG (Homo sapiens, UniProt P11308 1-479)
T4 sequence: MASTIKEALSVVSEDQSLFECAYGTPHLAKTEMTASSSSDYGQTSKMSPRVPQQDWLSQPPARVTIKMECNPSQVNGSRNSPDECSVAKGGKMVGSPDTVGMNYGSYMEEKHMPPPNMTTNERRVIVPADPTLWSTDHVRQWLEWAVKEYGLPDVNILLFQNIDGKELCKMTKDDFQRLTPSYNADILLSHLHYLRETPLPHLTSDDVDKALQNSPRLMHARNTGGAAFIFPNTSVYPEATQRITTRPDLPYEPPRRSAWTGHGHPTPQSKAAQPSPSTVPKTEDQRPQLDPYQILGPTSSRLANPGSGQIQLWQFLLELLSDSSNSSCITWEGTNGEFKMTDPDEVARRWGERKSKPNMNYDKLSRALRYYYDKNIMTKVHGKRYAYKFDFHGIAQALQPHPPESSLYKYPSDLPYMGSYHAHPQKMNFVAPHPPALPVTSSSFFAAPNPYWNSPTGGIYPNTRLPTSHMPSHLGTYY
Procedure, shortened: as §1

[5] = biological target: ELF1 (Homo sapiens, UniProt P32519 1-619)
Procedure, shortened: as §1

[6] = biological target: T5, EHF (Homo sapiens, UniProt Q9NZC4 1-300)
T5 sequence: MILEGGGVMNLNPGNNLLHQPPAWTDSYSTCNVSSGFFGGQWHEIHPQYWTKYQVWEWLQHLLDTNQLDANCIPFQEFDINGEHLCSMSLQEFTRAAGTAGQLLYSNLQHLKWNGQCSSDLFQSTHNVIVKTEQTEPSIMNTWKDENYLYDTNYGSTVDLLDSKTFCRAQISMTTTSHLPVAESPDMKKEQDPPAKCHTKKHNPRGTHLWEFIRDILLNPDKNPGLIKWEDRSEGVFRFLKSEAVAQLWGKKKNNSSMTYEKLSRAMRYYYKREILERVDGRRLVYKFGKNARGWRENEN
Procedure, shortened: as §1

[7] = biological target: SPI1 (Homo sapiens, UniProt P17947 1-270)
Procedure, shortened: as §1

[8] = biological target: SPIB (Homo sapiens, UniProt Q01892 1-262)
Procedure, shortened: as §1

[9] = biological target: T6, ELK3 (Homo sapiens, UniProt P41970 1-407)
T6 sequence: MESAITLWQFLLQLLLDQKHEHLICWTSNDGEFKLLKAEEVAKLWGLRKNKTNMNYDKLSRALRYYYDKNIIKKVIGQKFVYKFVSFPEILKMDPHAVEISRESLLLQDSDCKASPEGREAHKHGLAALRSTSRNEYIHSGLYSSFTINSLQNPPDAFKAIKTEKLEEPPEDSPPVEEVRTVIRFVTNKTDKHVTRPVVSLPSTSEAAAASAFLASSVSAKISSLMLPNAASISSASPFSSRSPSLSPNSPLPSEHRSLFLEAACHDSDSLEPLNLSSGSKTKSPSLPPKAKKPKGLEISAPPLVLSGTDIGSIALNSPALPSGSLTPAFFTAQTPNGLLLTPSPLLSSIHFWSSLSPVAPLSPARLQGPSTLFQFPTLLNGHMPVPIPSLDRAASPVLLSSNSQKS
Procedure, shortened: as §1

Chain of ELF1 (P32519 whole entry): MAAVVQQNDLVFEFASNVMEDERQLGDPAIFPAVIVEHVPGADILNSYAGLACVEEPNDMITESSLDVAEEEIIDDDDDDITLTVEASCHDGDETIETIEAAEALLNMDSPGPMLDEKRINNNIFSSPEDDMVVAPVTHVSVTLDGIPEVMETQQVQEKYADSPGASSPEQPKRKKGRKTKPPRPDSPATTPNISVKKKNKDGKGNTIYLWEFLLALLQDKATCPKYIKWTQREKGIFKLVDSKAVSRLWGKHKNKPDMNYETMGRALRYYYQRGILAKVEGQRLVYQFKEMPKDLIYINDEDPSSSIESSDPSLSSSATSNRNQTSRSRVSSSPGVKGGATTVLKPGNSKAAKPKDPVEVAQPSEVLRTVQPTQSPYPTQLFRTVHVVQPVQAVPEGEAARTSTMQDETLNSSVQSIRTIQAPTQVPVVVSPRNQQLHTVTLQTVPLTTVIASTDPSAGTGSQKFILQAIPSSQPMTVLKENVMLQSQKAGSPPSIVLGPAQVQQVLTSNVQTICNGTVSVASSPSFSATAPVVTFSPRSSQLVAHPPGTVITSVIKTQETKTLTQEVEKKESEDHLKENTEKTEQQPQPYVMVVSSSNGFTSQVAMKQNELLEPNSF
Chain of SPIB (Q01892 whole entry): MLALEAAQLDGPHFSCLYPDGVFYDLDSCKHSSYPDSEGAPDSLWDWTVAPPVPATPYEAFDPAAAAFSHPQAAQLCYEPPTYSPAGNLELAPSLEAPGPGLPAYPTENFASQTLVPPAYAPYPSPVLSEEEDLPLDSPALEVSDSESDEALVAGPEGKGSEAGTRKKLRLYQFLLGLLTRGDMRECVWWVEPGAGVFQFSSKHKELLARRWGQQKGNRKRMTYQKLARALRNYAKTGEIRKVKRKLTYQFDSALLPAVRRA

For CGAACC, the binding signal [1] was 1.1 fold enrichment (6-mer frequency, TF over GST control), the binding signal [2] was 1.29 fold enrichment (6-mer frequency, TF over GST control) and the binding signal [3] was 1.22 fold enrichment (6-mer frequency, TF over GST control). The binding signal [4] was 1.15 fold enrichment (6-mer frequency, TF over GST control), the binding signal [5] was 1.23 fold enrichment (6-mer frequency, TF over GST control) and the binding signal [6] was 1.19 fold enrichment (6-mer frequency, TF over GST control). The binding signal [7] was 1.17 fold enrichment (6-mer frequency, TF over GST control), the binding signal [8] was 1.13 fold enrichment (6-mer frequency, TF over GST control) and the binding signal [9] was 1.21 fold enrichment (6-mer frequency, TF over GST control).
